This note sets out measurements from PubChem BioAssay AID624489 (Broad Institute, 2012).

Potency and affinity values are given separately. Active and inactive are the calls of the source.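 The calls were made as follows: active = compounds with a falling luminescence curve whose half-maximal concentration is at most twice the top valid dose; inconclusive = flat fit between -70 and -30 percent, or poor fit; inactive = the rest.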

This test can be described thus: A375 melanoma cell cytotoxicity, dose response, counter-screen for MITF inhibitor project, CellTiter-Glo luminescence, dry powder, set 2 (AID 624489). Particulars: A375 melanoma viability, CellTiter-Glo ATP luminescence, 24 h; series mostly up to 35 µM. Background: Counterscreens check selectivity or assay interference.
Regarding `COc1ccc(C2=C(NC(=O)c3ccc(OC)cc3-c3cccc(OC)c3)C(=O)c3ccccc3C2=O)cc1`, the molecule was classed as inactive.

With `O=C1C(NS(=O)(=O)c2ccc(Br)cc2)=C(N2CCN(c3ccccc3)CC2)C(=O)c2ccccc21`, the outcome was inactive.

Turning to `C=CCNC1=C(NS(=O)(=O)c2cccs2)C(=O)c2ccccc2C1=O`, the outcome was inactive.

For the molecule `C=CCNC1=C(NC(=O)c2ccccc2)C(=O)c2ccccc2C1=O`, the molecule was called inactive.

For `C=CCNC1=C(NCC=C)C(=O)c2ccccc2C1=O`, the molecule was called inactive.
